Measurements published in the supplement of paper PMC6555819.

Tests used:
Test in all cases: PBM binding z-score (relative to random genomic background probes); higher = stronger binding; sequences stand for … in GC…GCGATTGACAGCGTAGAATGAAGG
[1] = system: FXR:RXRa (NR concentration 270 nM, RXRa partner concentration 90 nM)
In short: (§1)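 Probes were double-stranded and carried 34-nt variable regions with direct-repeat seeds, single-nucleotide variants, half-site ablations and random human genomic background sequences, printed on custom Agilent 4×180K protein-binding microarrays. Arrays were incubated 1 h with ligand-free nuclear receptor dimers in PBS pH 7.4, 2% milk, 0.02% Triton X-100, 1 mM DTT, 0.2 mg/mL BSA and 0.4 mg/ml salmon testes DNA. Antibodies against each partner (one per run) detected binding, and scanned fluorescence was regression-normalized. Binding z-scores use the random background probes as reference.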

[2] = system: LXRa:RXRa (NR concentration 270 nM, RXRa partner concentration 90 nM)
In short: as §1

[3] = system: LXRa homodimer (NR concentration 270 nM)
In short: as §1

[4] = system: LXRb:RXRa (NR concentration 270 nM, RXRa partner concentration 90 nM)
In short: as §1

[5] = system: LXRb homodimer (NR concentration 270 nM)
In short: as §1

[6] = system: PPARa:RXRa (NR concentration 270 nM, RXRa partner concentration 90 nM)
In short: as §1

[7] = system: PPARg:RXRa (NR concentration 180 nM, RXRa partner concentration 90 nM)
In short: as §1

[8] = system: PPARg:RXRa 270nM:90nM, anti-RXR (NR concentration 270 nM, RXRa partner concentration 90 nM)
In short: as §1

[9] = system: PPARg:RXRa 30nM:10nM, anti-RXR (NR concentration 30 nM, RXRa partner concentration 10 nM)
In short: as §1

[10] = system: PPARg:RXRa 90nM:30nM, anti-RXR (NR concentration 90 nM, RXRa partner concentration 30 nM)
In short: as §1

[11] = system: PPARg:RXRa DBDmut IVT, anti-RXR (DBD mutation: RXRa K156A/R161A, NR concentration 270 nM, RXRa partner concentration 90 nM)
In short: as §1

[12] = system: PPARg:RXRa IVT, anti-PPARg (NR concentration 270 nM, RXRa partner concentration 90 nM)
In short: as §1

[13] = system: PPARg DBDmut:RXRa IVT, anti-PPARg (DBD mutation: PPARg1 K132A/R137A, NR concentration 270 nM, RXRa partner concentration 90 nM)
In short: as §1

[14] = system: PPARg DBDmut IVT, anti-PPARg (DBD mutation: PPARg1 K132A/R137A, NR concentration 270 nM)
In short: as §1

[15] = system: PPARg homodimer (NR concentration 180 nM)
In short: as §1

[16] = system: PXR:RXRa (NR concentration 270 nM, RXRa partner concentration 90 nM)
In short: as §1

[17] = system: PXR homodimer (NR concentration 270 nM)
In short: as §1

[18] = system: RARa:RXR (NR concentration 270 nM, RXRa partner concentration 90 nM)
In short: as §1

[19] = system: RARa homodimer (NR concentration 270 nM)
In short: as §1

[20] = system: RARb:RXRa (NR concentration 270 nM, RXRa partner concentration 90 nM)
In short: as §1

| Sequence | PBM binding z-score [1] | PBM binding z-score [2] | PBM binding z-score [3] | PBM binding z-score [4] | PBM binding z-score [5] | PBM binding z-score [6] | PBM binding z-score [7] | PBM binding z-score [8] | PBM binding z-score [9] | PBM binding z-score [10] | PBM binding z-score [11] | PBM binding z-score [12] | PBM binding z-score [13] | PBM binding z-score [14] | PBM binding z-score [15] | PBM binding z-score [16] | PBM binding z-score [17] | PBM binding z-score [18] | PBM binding z-score [19] | PBM binding z-score [20] |
| --- | --- | --- | --- | --- | --- | --- | --- | --- | --- | --- | --- | --- | --- | --- | --- | --- | --- | --- | --- | --- |
| GCTCGGAGGACAAGGACAGAGCTTTGTCCGTAGA | -0.454 | -0.825 | -0.708 | -0.936 | -1.44 | -0.604 | -0.644 | -0.934 | -1.21 | -1.04 | -0.897 | -0.505 | -1.52 | -0.297 | -0.588 | -0.527 | -0.912 | -0.421 | -1.45 | 0.929 |
| CCTGCTAGGTCAATAGTCAGCTAAAGCAGCTCGC | 2.43 | 1.66 | -0.401 | 0.931 | 0.148 | 2.28 | 2.33 | 2.95 | 0.219 | 1.9 | 3.97 | 3.08 | -0.361 | -0.649 | 0.586 | 0.324 | -0.908 | 0.911 | -1.08 | 3.45 |
| CCTGCTGGGCCAAGGTCATTGATCAGTCAAAGCA | 3.6 | 3.06 | 0.626 | 2.99 | -0.84 | 3.64 | 1.23 | 2.56 | -0.0774 | 1.46 | 0.105 | 1.18 | -1.48 | -1.47 | 2.84 | 3.79 | 1.84 | 3.92 | -0.536 | 3.48 |
| CCGGCTAGGTCATGGTCAGCTAATCTACAGTATG | 3.61 | 2.64 | 0.191 | 1.89 | 0.207 | 3.42 | 1.86 | 2.4 | 0.212 | 1.38 | 3.44 | 2.65 | -0.0629 | -0.269 | 2.5 | 1.4 | -0.16 | 2.53 | 0.954 | 3.91 |
| ACTAGCAGGCCAAGGGTCCCTCAAGATTAGTCCG | -0.253 | -0.502 | -0.631 | -0.64 | -1.13 | 1.09 | 2.3 | 4.09 | 1.73 | 3.84 | 0.0687 | 0.882 | -0.919 | -0.963 | -0.0936 | -0.598 | -0.427 | -0.327 | -1.05 | 0.381 |
| CCAGACAGGTGAGCAGGTAACTCAGCCTCGATTA | -0.268 | 0.0871 | -0.134 | 0.00402 | -0.328 | 0.272 | 0.174 | -0.00169 | -0.644 | -0.464 | 1.15 | 0.619 | -0.93 | -1.41 | 0.319 | -0.31 | 0.22 | -0.516 | 0.0182 | 0.568 |
| TCTTGTAGATCAAGAGAGGTTAAGAAAGTGCGCT | 0.516 | 3.28 | 0.0219 | 1.46 | -0.672 | 1.44 | -0.217 | 1.2 | 2.19 | 1.72 | 0.899 | 0.319 | -0.033 | -0.382 | -0.0736 | 2.95 | 0.139 | 1.6 | -0.753 | 0.635 |
| CGTGCTAGGTCAATGGTCAGCTAAAGCAGCTCGC | 3.1 | 2.22 | 0.0909 | 1.37 | -0.184 | 3.03 | 5.04 | 5.55 | 2.98 | 5.12 | 4.64 | 4.42 | 0.168 | -1.05 | 1.65 | 0.869 | -0.615 | 1.59 | -0.282 | 3.77 |
| CCGACTAGGGCATAAGGTTACCATAAGCCAGCCC | 0.247 | 2.13 | -0.18 | 1.02 | -0.736 | 2.19 | 2.8 | 3.77 | 1.43 | 3.27 | 4.2 | 3.79 | -0.186 | -0.826 | 1.57 | 0.295 | -0.287 | 1.7 | -0.466 | 1.86 |
| CATACTGGGCCAAGGTCATTGATCAGTCAAAGCA | 3.54 | 3.16 | 1.14 | 3.19 | 0.044 | 4.12 | 4.1 | 4.28 | 2.31 | 3.8 | 3.65 | 4.49 | 0.346 | -0.286 | 2.02 | 3.78 | 2.15 | 4.01 | 0.356 | 3.35 |
| AGAACGAGGGCAATGAGTTAATAGCACGGGTGGC | 0.223 | 0.22 | -0.363 | -0.11 | -0.589 | 1.34 | 1.56 | 1.23 | -0.12 | 0.528 | 3.29 | 2.59 | 0.242 | 0.395 | 0.0728 | 1.43 | 2.98 | 0.239 | -0.224 | 2.04 |
| AGAATGAGGTTACCAAAGATCTGGGAAACGCTTG | 1.57 | 2.23 | -0.414 | 1.23 | -0.401 | 3.4 | 2.74 | 2.37 | 0.756 | 1.91 | 3.41 | 3.25 | 0.193 | 0.0654 | 0.163 | 0.907 | -0.203 | 1.77 | -0.536 | 1.98 |
| AATACAGGGTCATCGCAGGCCAGAGTACGCACAG | 7.15 | 6.19 | 2.29 | 4.62 | 1.25 | 5.93 | 6.6 | 6.2 | 2.73 | 4.39 | 2.75 | 4.33 | 1.54 | 0.985 | 1.94 | 5.07 | 0.737 | 4.69 | 1.07 | 4.45 |
| AGAATGAGGTTAAGATCAGGGACACAGAATACAT | 2.45 | 2.04 | 0.0815 | 1.81 | 0.324 | 3.55 | 2.54 | 2.39 | 0.988 | 1.85 | 3.45 | 3.13 | 1.64 | 0.953 | 1.01 | 1.54 | 0.664 | 2.14 | 1.57 | 2.23 |
